Assay outcomes deposited in PubChem by National Center for Advancing Translational Sciences (NCATS).
Coupling enz = counter-screen for Giardia aldolase inhibitors: coupling enzyme system | coupling enzyme system counterscreen, AmpLite Red fluorescence | 290,000 compounds, 0.67% hits | activity change, negative = inhibition, % at 58.2 µM, hits read low; in the data active = activity change below about -30%
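Counterscreen lacking aldolase: glyceraldehyde-3-phosphate coupling-enzyme reagent preincubated 10 min at RT with compound (at 57.5 uM final), then substrate/coupling system with AmpLite Red added; fluorescence read at 525/598 nm after 20 min RT.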
Tau fibril ThT = blocks human tau fibril formation measured by thioflavin T; P10636; Potency, µM (series often up to 57.4 µM), hits mostly inhibitors; recombinant tau K18 P301L, heparin-induced fibrillization, ThT fluorescence; 270,000 compounds, 2.1% hits; also: nearly all actives have a fitted effect of over 55% in size
Target sequence (P10636 561-689 P618L limits assumed): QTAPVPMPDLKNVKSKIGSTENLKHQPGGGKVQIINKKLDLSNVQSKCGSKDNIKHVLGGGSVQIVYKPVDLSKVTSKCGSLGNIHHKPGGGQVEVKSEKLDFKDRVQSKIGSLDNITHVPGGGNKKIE
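K18 P301L tau (15 uM + 0.24 uM Alexa 594-tagged), heparin 20 uM, NaOAc pH 7, 6 h 37 C; ThT 30 uM, 1 h RT, ex 450/em 510 nm.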
Sfp inh = blocks B. subtilis Sfp PPTase activity; Q9F4F7; Biochemical Sfp PPTase activity, qHTS; Potency, µM, hits mostly inhibitors; 310,000 compounds, 3.5% hits; AID 1490;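 also: the enzyme is Sfp with the accession as filed and its product quenches rhodamine fluorescence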
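With Hepes-Na pH 7.6 buffer containing 10 mM MgCl2, Sfp (15 nM) modified BHQ-2-YbbR (12.5 uM) using rhodamine-CoA (5 uM). Two reads 30 minutes apart at 525/598 nm yielded each well's rate.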
Tau fluor counter = counter-screen for tau fibril formation inhibitors; tau K18 P301L Alexa594 fluorescence, heparin fibrillization; Potency, µM (series often up to 57.7 µM); 280,000 compounds, 0.93% hits; AID 1463; also: nearly all actives have a fitted effect of over 55% in size
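Human tau K18 P301L (15 uM unlabeled, 0.24 uM Alexa 594-labeled) in 100 mM sodium acetate pH 7 with 20 uM heparin, 6 hr at 37 C. ThT 30 uM added, 1 hr ambient; Alexa 594 FP and total fluorescence read at 555/632 nm.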
G9a block = G9a (human) methyltransferase inhibition. Q96KQ7. 350,000 compounds, 8.8% hits. Potency, µM (titrated, usually from 102 µM), hits mostly inhibitors. G9a H3K9 monomethylation, AlphaScreen, 2 h; also: nearly all actives have a fitted effect of over 75% in size
Target sequence (Q96KQ7 913-1193 limits assumed): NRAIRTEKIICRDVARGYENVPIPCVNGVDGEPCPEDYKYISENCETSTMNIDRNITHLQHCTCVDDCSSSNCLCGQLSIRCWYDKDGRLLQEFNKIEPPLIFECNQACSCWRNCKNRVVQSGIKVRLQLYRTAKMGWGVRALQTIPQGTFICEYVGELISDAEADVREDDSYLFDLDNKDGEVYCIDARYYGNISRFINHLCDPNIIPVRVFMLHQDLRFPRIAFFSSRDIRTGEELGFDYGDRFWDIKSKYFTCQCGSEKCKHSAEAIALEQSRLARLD
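Using a bead-based AlphaScreen, monomethylated H3K9 product from 2 h room-temperature reactions (G9a 20 nM, peptide 500 nM, SAM 20 uM) was detected with 0.5 ug/mL rabbit anti-H3K9me1 antibody.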
Tau FP inhib = blocks human tau fibril formation measured by polarization; P10636; 280,000 compounds, 0.39% hits; Potency, µM (series often up to 57.7 µM), most hits filed as inhibitors; K18 P301L tau heparin fibrillization, Alexa594 FP, 6 h; also: nearly all actives have a fitted effect of over 55% in size
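K18 P301L tau (15 uM unlabeled/0.24 uM Alexa 594-labeled, final) + compound + heparin 20 uM final; 100 mM NaOAc pH 7; 6 hr 37 C; ThT 30 uM final added, 1 hr RT; FP ex 555/em 632 nm.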
Hits are given with their value; [ ] = another dose, or the depositor's remark. A selection: hits, their analogues and other compounds. The true share with any hit is near 11%. Unless noted, calls follow the shape of the dose curve; as a rule, active = well fitted curve in the direction sought with a large enough effect; inconclusive = small, poorly fitted or top-dose-only effect, or another doubt; inactive = no such curve, though single readings can be large; an effect the other way counts as inactive or inconclusive.

Cc1ccc2c(Cl)cc(Cl)c(OCC(=O)Nc3cc(S(=O)(=O)N(C)C)ccc3C)c2n1 was read as Coupling enz inactive, Tau fibril ThT inactive, Sfp inh inconclusive, Tau fluor counter inactive, G9a block 70.8µM and Tau FP inhib inactive.
Screening O=C(Cc1ccc(S(=O)(=O)N2CCOCC2)s1)Nc1nc2c(s1)CCCC2 returned Coupling enz -59, Tau fibril ThT inconclusive, Sfp inh inactive, Tau fluor counter inactive and Tau FP inhib inactive.
For COc1ccccc1C(=O)Nc1cc(Cl)ccc1O the results were Coupling enz inactive, Tau fibril ThT inactive, Sfp inh inactive, Tau fluor counter inactive, G9a block 56.2µM and Tau FP inhib inactive.
Screening CSc1ccc(S(=O)(=O)N2CCC(C(=O)Nc3ccc(NC(C)=O)cc3)CC2)cc1 returned Coupling enz inactive, Sfp inh inactive and G9a block 40µM.
Screening Cc1ccc(Cn2c(C)c(CNC3CCCCC3)c(C(=O)O)c2C)cc1 returned Tau fibril ThT inactive, Tau fluor counter inactive, G9a block inactive and Tau FP inhib inactive.
Screening Cc1cc2c(c(=O)o1)C1(C(=O)N(C)c3ccccc31)C(C#N)=C(N)O2 (stereo unspecified) returned Coupling enz inactive, Tau fibril ThT inactive, Sfp inh inactive, Tau fluor counter inactive, G9a block inactive and Tau FP inhib inactive.
Screening CN1C(=O)C2(NC(=O)c3ccccc3N2C)c2ccccc21 (stereo unspecified) returned Coupling enz inactive, Tau fibril ThT inactive, Sfp inh inactive, Tau fluor counter inactive, G9a block inactive and Tau FP inhib inactive.
`CCOC(=O)N1CCN(c2cc(NCCO)c([N+](=O)[O-])c3nonc23)CC1` gave Coupling enz inactive, Tau fibril ThT inconclusive, Sfp inh inactive, Tau fluor counter inactive, G9a block inactive and Tau FP inhib inactive.
`Cc1nc2sc(C(N)=O)c(N)c2c2c1CCCC2` gave Coupling enz inactive, Tau fibril ThT inconclusive, Sfp inh 79µM, Tau fluor counter inactive, G9a block inconclusive and Tau FP inhib inactive.
For CCOc1ccc2oc(C(=O)N(C)CCc3ccc(OC)c(OC)c3)c(C)c2c1 the results were G9a block inactive[12.7 µM].
Screening CN(C1=C(NC(=O)c2ccc(Cl)cc2)C(=O)c2ccccc2C1=O)c1ccccc1 returned Coupling enz -55, Tau fibril ThT inactive, Sfp inh inactive, Tau fluor counter inactive, G9a block 8.9µM and Tau FP inhib inactive.
For COc1cccc(N2CC(C(=O)Nc3nnc(SCCN4CCOCC4)s3)CC2=O)c1 (stereo unspecified) the results were Coupling enz inactive, Sfp inh inactive and G9a block 40µM.
For COc1ccc(CCNC(=O)CCc2c(C)nc3c4c(C)cc(C)nc4nn3c2C)cc1OC the results were Tau fibril ThT inconclusive, Tau fluor counter inactive, G9a block inactive and Tau FP inhib inactive.
CC(C)N1CCc2c(sc(NC(=O)c3ccc(S(=O)(=O)N4CCc5ccccc54)cc3)c2C(N)=O)C1 was read as Coupling enz inactive, Tau fibril ThT inconclusive, Sfp inh inactive, Tau fluor counter inactive, G9a block 18µM and Tau FP inhib inactive.
For CCc1ccc(NC(=O)CCc2nnc3n(C)c(=O)c4sccc4n23)cc1 the results were Tau fibril ThT inactive, Tau fluor counter inactive, G9a block inactive and Tau FP inhib inactive.
Screening O=C(CCc1ccccc1)NNC(=O)c1ccccn1 returned Coupling enz inactive, Tau fibril ThT inconclusive, Sfp inh inactive, Tau fluor counter inactive, G9a block inactive and Tau FP inhib inactive.
CCC(=O)Nc1sc(Cc2ccc3c(c2)OCO3)c(C)c1C(N)=O was read as Coupling enz inactive, Sfp inh 40µM, Tau fluor counter inactive, G9a block 10µM and Tau FP inhib inactive.
For CCCCCn1c(=O)[nH]c2cc(C(=O)NCc3ccc(C)cc3)ccc2c1=O the results were Tau fibril ThT inactive, Tau fluor counter inactive, G9a block inactive and Tau FP inhib inactive.
COCCn1nnnc1CN(Cc1ccco1)Cc1cc2cc3c(cc2[nH]c1=O)OCO3 was read as Coupling enz inactive, Tau fibril ThT inactive, Sfp inh inactive, Tau fluor counter inactive, G9a block inactive[12.7 µM] and Tau FP inhib inactive.
`COC(=O)c1cccc(CN2C(=O)SC(Nc3ccc(C)cc3)C2=O)c1` (stereo unspecified) gave Coupling enz inactive, Tau fibril ThT inconclusive, Sfp inh inactive, Tau fluor counter inconclusive, G9a block inactive and Tau FP inhib inactive.
`Cc1cc(Cl)ccc1OC(C)C(=O)Nc1ccc([N+](=O)[O-])cn1` (stereo unspecified) gave Coupling enz inactive, Tau fibril ThT inconclusive, Sfp inh inactive, Tau fluor counter inconclusive, G9a block inconclusive and Tau FP inhib inactive.
`Cc1c(C(=O)N/N=C/c2cccs2)nnn1-c1nonc1N` gave Coupling enz inactive, Sfp inh inactive and G9a block inactive.
For Cc1ccccc1C(=O)Nc1ccc(C(=O)N/N=C/c2ccc(O)c(Br)c2)cc1 the results were Coupling enz inactive, Tau fibril ThT inconclusive, Sfp inh inactive, Tau fluor counter inconclusive and Tau FP inhib inactive.
`COC(=O)c1c(NC(=S)Nc2ccc(CC(=O)O)cc2)sc(C)c1C` gave Coupling enz inactive, Tau fibril ThT inconclusive, Sfp inh inactive, Tau fluor counter inactive, G9a block 8.9µM and Tau FP inhib inactive.
Screening COc1ccccc1S(=O)Cc1ccc(C(=O)NC2CCCC2)o1 (stereo unspecified) returned Coupling enz inactive, Tau fibril ThT inconclusive, Sfp inh inactive, Tau fluor counter inactive, G9a block 28µM and Tau FP inhib inactive.
Screening CC(=O)N1N=C(c2ccc(Cl)cc2)CC1c1ccco1 (stereo unspecified) returned Coupling enz inactive, Tau fibril ThT inactive, Sfp inh inconclusive, Tau fluor counter inactive and Tau FP inhib inactive.
For COc1ccccc1/C=C/C=N/n1c(-c2cc(C)[nH]n2)n[nH]c1=S the results were Coupling enz inactive, Tau fibril ThT inconclusive, Sfp inh inactive, Tau fluor counter inactive, G9a block 1.58µM and Tau FP inhib inactive.
For O=C(O)/C=C/C(=O)NC1CCS(=O)(=O)C1 (stereo unspecified) the results were Coupling enz inactive, Tau fibril ThT inactive, Sfp inh inactive, Tau fluor counter inactive, G9a block 3.2µM and Tau FP inhib inactive.
Screening O=C(NC(=S)N1CCN(c2ccc([N+](=O)[O-])cc2)CC1)c1ccco1 returned Coupling enz inactive, Tau fibril ThT inconclusive, Sfp inh inactive, Tau fluor counter inactive and Tau FP inhib inactive.
